Results on 15 sequences are retold here after PMC4081100, “A DNA-binding-site landscape and regulatory network analysis for NAC transcription factors in Arabidopsis thaliana”.

Common to all, as to experiment: universal protein binding microarray (PBM); transcription factors of Arabidopsis thaliana; high values mean tight binding
Conditions in all cases: protein: recombinant; tags: GST; chain copies: 2; dsDNA, one strand shown

In test [1] the target is T1, GST-ANAC092(1-176) (Arabidopsis thaliana, UniProt Q9FKA0 1-176).
T1 sequence: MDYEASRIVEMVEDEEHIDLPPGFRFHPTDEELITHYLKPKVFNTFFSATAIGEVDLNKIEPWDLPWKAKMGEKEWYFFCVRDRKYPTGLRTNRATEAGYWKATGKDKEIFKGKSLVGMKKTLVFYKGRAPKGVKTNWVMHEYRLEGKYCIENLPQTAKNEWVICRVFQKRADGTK
The gist of the method:
(§1)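 Binding is expressed as the normalised enrichment score (E-score). Proteins carrying a GST tag, whether NAC-domain, full-length or DNA-binding-domain forms, were induced in cells, and zinc acetate was added for zinc-finger proteins. After purification on glutathione–Sepharose 4B and quantification by A280 or anti-GST western blot, each was applied in duplicate at 200 to 500 nM final to custom all-10-mer Agilent 4 × 180K arrays made double-stranded by primer extension. Gapped and ungapped 8-mers were scored.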

For test [2], the target named is GST-NTL6(1-168) (Arabidopsis thaliana, UniProt Q9SCK6 1-168). The gist of the method:
as §1

The target in test [3] is T2, GST-ANAC019 NAC domain (Arabidopsis thaliana, UniProt Q9C932 14-162).
T2 sequence: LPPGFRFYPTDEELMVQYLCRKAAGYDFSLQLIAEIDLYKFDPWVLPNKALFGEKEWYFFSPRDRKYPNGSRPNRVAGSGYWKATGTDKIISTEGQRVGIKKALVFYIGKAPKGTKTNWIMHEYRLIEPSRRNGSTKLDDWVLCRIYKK
The gist of the method:
as §1

Test [4] deals with T3, GST-ANAC055(1-171) (Arabidopsis thaliana, UniProt Q9LDY8 1-171).
T3 sequence: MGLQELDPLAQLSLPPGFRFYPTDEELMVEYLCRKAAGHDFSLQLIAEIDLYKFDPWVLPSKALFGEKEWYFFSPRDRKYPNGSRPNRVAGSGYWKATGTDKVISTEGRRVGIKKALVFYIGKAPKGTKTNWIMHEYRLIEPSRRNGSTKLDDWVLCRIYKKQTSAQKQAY
The gist of the method: as §1

Test [5] addresses T4, GST-ATAF1 NAC domain (Arabidopsis thaliana, UniProt Q39013 7-158).
T4 sequence: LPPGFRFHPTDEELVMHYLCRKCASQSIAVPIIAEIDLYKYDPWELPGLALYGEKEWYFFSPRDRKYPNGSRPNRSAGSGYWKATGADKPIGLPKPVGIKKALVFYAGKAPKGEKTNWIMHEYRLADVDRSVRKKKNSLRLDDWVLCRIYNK
The method, boiled down:
as §1

Test [6] addresses T5, GST-ANAC092(1-285) full length (Arabidopsis thaliana, UniProt Q9FKA0 1-285).
T5 sequence: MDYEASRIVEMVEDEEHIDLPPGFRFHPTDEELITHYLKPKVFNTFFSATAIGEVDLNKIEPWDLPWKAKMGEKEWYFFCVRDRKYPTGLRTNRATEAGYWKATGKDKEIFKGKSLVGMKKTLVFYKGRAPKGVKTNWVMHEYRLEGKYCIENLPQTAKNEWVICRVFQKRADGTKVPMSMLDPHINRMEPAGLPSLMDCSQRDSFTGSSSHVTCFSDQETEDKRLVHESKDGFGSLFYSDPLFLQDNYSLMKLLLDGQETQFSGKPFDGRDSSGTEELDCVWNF
The method, boiled down:
as §1

Test [7] concerns the target T6, GST-NST2(1-184) (Arabidopsis thaliana, UniProt Q9M274 1-184).
T6 sequence: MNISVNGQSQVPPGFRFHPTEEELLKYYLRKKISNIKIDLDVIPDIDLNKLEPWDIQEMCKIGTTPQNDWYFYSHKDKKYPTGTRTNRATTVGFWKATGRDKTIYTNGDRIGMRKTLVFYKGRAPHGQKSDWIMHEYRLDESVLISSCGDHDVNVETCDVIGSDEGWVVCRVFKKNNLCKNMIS
The gist of the method: as §1

The target in test [8] is T7, GST-NTL8 NAC domain (Arabidopsis thaliana, UniProt Q9XIN7 14-156).
T7 sequence: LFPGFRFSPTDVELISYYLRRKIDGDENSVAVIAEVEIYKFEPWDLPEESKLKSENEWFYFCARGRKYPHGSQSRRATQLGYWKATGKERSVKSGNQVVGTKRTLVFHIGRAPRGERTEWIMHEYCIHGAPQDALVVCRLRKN
The gist of the method: as §1

Test [9] deals with T8, GST-SND1(1-203) (Arabidopsis thaliana, UniProt Q9LPI7 1-203).
T8 sequence: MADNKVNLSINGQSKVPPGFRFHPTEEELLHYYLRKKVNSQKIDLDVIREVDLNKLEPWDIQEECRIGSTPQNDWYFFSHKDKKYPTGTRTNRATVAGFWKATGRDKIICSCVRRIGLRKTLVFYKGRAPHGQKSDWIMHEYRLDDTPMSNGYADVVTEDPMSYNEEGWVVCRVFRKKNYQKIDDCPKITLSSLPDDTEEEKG
The gist of the method: as §1

Test [10] concerns the target T9, GST-VND3 NAC domain (Arabidopsis thaliana, UniProt Q9FH59 12-162).
T9 sequence: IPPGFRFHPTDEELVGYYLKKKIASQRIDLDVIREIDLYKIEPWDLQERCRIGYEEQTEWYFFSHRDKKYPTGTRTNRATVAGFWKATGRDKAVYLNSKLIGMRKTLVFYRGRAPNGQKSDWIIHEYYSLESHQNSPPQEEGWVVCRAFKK
The gist of the method:
as §1

For test [11], the target named is T10, GST-VND7 NAC domain (Arabidopsis thaliana, UniProt Q9C8W9 9-158).
T10 sequence: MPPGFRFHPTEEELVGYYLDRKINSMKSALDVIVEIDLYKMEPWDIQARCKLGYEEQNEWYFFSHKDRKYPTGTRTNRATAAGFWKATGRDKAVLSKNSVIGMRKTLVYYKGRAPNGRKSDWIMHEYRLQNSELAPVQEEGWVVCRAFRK
The method, boiled down: as §1

For test [12], the target named is T11, GST-NAP(1-166) (Arabidopsis thaliana, UniProt O49255 1-166).
T11 sequence: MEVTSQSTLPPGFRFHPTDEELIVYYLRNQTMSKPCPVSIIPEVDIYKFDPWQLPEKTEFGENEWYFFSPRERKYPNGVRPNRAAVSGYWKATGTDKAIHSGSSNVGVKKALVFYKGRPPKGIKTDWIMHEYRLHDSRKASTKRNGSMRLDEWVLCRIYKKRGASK
The method, boiled down:
as §1

Chain of GST-NTL6(1-168) (Q9SCK6 1-168): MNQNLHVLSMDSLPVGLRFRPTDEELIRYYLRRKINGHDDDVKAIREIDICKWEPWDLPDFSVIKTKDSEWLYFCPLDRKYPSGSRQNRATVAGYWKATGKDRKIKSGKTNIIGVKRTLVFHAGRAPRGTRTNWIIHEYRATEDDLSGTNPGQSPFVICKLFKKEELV

With TTAAGTAA, the binding signal turned out to be 0.236 E-score in test [1]; 0.48 E-score in [2]; 0.198 E-score in [3]; 0.0996 E-score in [4]; 0.168 E-score in test [5]; 0.3 E-score in [6]. For the same sequence, the binding signal in test [7] was determined as 0.258 E-score; in [8] it was 0.34 E-score; in test [9] it was 0.403 E-score; in [10], 0.17 E-score; in test [11], 0.135 E-score.
For the sequence AGGGTAAG, the binding signal in test [1] stood at 0.0785 E-score; in test [2] it was 0.245 E-score; in [3], 0.0566 E-score; in [12] it was 0.0509 E-score; in [7] it was 0.0565 E-score; in test [8], 0.429 E-score. The binding signal in test [9] is 0.111 E-score; in test [10] it was 0.0682 E-score; in [11] it was 0.0597 E-score.
On to ATACGCTA, for which the binding signal in test [1] was 0.451 E-score; in test [2] it was 0.0936 E-score; in [4] it was 0.223 E-score; in test [5] it was 0.187 E-score; in test [6], 0.466 E-score; in [12], 0.155 E-score. In addition, the binding signal in test [7] worked out at 0.331 E-score; in test [9], 0.458 E-score; in test [10], 0.163 E-score; in test [11] it was 0.182 E-score.
As for CTAAGTTA, the binding signal in test [1] was 0.294 E-score; in test [2], 0.393 E-score; in test [4], 0.13 E-score; in test [5] it was 0.173 E-score; in [6] it was 0.279 E-score; in [7], 0.282 E-score. Besides, the binding signal was determined as 0.413 E-score in test [9], 0.21 E-score in test [10] and 0.0803 E-score in test [11].
Turning to AGCGTAAG, the binding signal in [1] worked out at 0.191 E-score; in test [2] it was 0.0608 E-score; in test [4] it was 0.0588 E-score; in [5], 0.0897 E-score; in [6], 0.312 E-score; in test [7] it was 0.172 E-score. Also, the binding signal in test [8] was found to be 0.0559 E-score; in test [9], 0.4 E-score; in [10] it was 0.131 E-score; in [11] it was 0.141 E-score.
Turning to TAAGAAAA, the binding signal in test [1] turned out to be 0.215 E-score; in [2] it was 0.454 E-score; in test [4] it was 0.129 E-score; in [5], 0.193 E-score; in [6], 0.269 E-score; in test [7], 0.235 E-score. Moreover, the binding signal amounted to 0.216 E-score in test [8], 0.301 E-score in test [9], 0.137 E-score in [10] and 0.181 E-score in test [11].
Turning to ATACTTAA, the binding signal is 0.0831 E-score in test [1]; 0.445 E-score in test [2]; 0.14 E-score in test [4]; 0.245 E-score in test [5]; 0.164 E-score in test [6]; 0.0565 E-score in test [12]. Further, the binding signal in test [7] came to 0.224 E-score; in test [8], 0.154 E-score; in test [9] it was 0.246 E-score; in test [10], 0.187 E-score; in test [11], 0.106 E-score.
In the case of GGAAGTAA, the binding signal was 0.249 E-score in test [1]; 0.404 E-score in test [2]; 0.151 E-score in [3]; 0.104 E-score in test [4]; 0.123 E-score in test [5]; 0.307 E-score in test [6]. Moreover, the binding signal in test [7] amounted to 0.248 E-score; in test [8], 0.203 E-score; in [9], 0.259 E-score; in test [10], 0.133 E-score; in test [11], 0.0641 E-score.
Turning to ATTACTTA, the binding signal in test [1] worked out at 0.279 E-score; in [2] it was 0.49 E-score; in [4], 0.191 E-score; in [5], 0.168 E-score; in test [6], 0.349 E-score; in [12], 0.0737 E-score. In addition, the binding signal in test [7] was found to be 0.296 E-score; in test [8] it was 0.31 E-score; in test [9], 0.38 E-score; in [10] it was 0.21 E-score; in test [11] it was 0.154 E-score.
Take TTAAGCAA: the binding signal in test [1] was 0.357 E-score; in test [2], 0.471 E-score; in test [4], 0.133 E-score; in test [5], 0.133 E-score; in [6], 0.356 E-score; in [7], 0.334 E-score. Moreover, the binding signal in test [8] is 0.252 E-score; in test [9] it was 0.473 E-score; in test [10] it was 0.198 E-score; in test [11] it was 0.227 E-score.
As for AGAAGCAA, the binding signal was 0.381 E-score in test [1]; 0.361 E-score in test [2]; 0.0522 E-score in [3]; 0.119 E-score in [4]; 0.0783 E-score in test [5]; 0.42 E-score in test [6]. For the same sequence, the binding signal was 0.284 E-score in test [7]; 0.218 E-score in test [8]; 0.382 E-score in test [9]; 0.109 E-score in [10]; 0.234 E-score in test [11].
As for CAAGCAAC, the binding signal amounted to 0.426 E-score in [1]; 0.239 E-score in test [2]; 0.1 E-score in test [3]; 0.139 E-score in [4]; 0.442 E-score in [6]; 0.311 E-score in test [7]. The binding signal in test [8] is 0.13 E-score; in [9], 0.435 E-score; in test [10] it was 0.164 E-score; in [11], 0.139 E-score.
With ATAGCGTA, the binding signal is 0.437 E-score in test [1]; 0.0935 E-score in test [2]; 0.136 E-score in [4]; 0.165 E-score in test [5]; 0.438 E-score in test [6]; 0.128 E-score in [12]. Moreover, the binding signal in test [7] was 0.355 E-score; in test [9], 0.476 E-score; in [10], 0.137 E-score; in [11], 0.254 E-score.
For TGAAGTAA, the binding signal in [1] came to 0.242 E-score; in test [2] it was 0.377 E-score; in test [4], 0.155 E-score; in test [5] it was 0.169 E-score; in test [6] it was 0.323 E-score; in test [7], 0.324 E-score. Besides, the binding signal in test [8] came to 0.437 E-score; in [9], 0.424 E-score; in [10], 0.131 E-score; in test [11], 0.132 E-score.
Consider GCAAGCAA, for which the binding signal in [1] came out at 0.367 E-score; in [2], 0.26 E-score; in [3], 0.167 E-score; in [4], 0.0669 E-score; in test [6], 0.42 E-score; in test [7] it was 0.28 E-score. For the same sequence, the binding signal in test [8] was determined as 0.0916 E-score; in [9] it was 0.4 E-score; in test [10], 0.0906 E-score; in test [11] it was 0.216 E-score.
